Only some compounds are listed: those with a hit (about 2.2% of all), similar ones and a draw of the others.
Mito fusion yeast: mitochondrial division inhibition or fusion activation. S. cerevisiae fusion-defective mutant growth rescue, CellTiterGlo 48 h. AID 485298. hit rate 0.23% among 320,000. Potency, µM (top dose mostly 46.1 µM), usual class: activators; further: nearly all actives have a fitted effect of over 45% in size
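Growth-rescue viability read-out: after 48 h at the non-permissive 37C in glycerol/ethanol YPEG, yeast mitochondrial fusion mutants are measured by CellTiterGlo luminescence; compounds (23 nl pinned per well) restoring growth score as division inhibitors or fusion activators.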
TDP43 rescue: TDP-43 toxicity inhibition in yeast | hit rate 1.8% among 410,000 | TDP-43 expressing yeast growth rescue, BacTiter-Glo, 24 h | Potency, µM (titrated, usually from 46.1 µM), actives largely listed as activators; further: nearly all actives have a fitted effect of over 50% in size
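In this qHTS, compounds that restore growth of yeast expressing TDP-43 appear as activators. Cells (OD600=0.02, galactose medium, raffinose-pregrown) are incubated with compound 24 hr at 30 deg C and growth is quantified by BacTiter-Glo.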
aSyn yeast inh: alpha-synuclein toxicity inhibition in yeast; Potency, µM (titrated, usually from 46.1 µM), most hits filed as activators; hit rate 0.14% among 370,000; Yeast expressing alpha-synuclein, growth rescue, BacTiter-Glo, 24 h; further: nearly all actives have a fitted effect of over 65% in size
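Readout is rescue of growth in alpha-synuclein-expressing yeast, so inhibitors of toxicity appear as activators. Growth after 24 hr at 30 deg C in galactose medium is quantified by luminescence.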
FUS suppressor: FUS proteinopathy suppression in yeast; Potency, µM (series often up to 76.6 µM), hits mostly activators; hit rate 0.24% among 390,000; S. cerevisiae FUS-expressing, growth rescue, OD600, 24 h; further: nearly all actives have a fitted effect of over 55% in size
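Galactose (2%) drives FUS expression in yeast precultured in raffinose; seeding density OD 0.005. Test compounds incubated 24hr at 30C and 99% humidity before absorbance at 600 nm was measured.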
Abeta rescue: A-beta toxicity reversal in yeast; Potency, µM (titrated, usually from 46.1 µM), hits mostly activators; yeast expressing A-beta42, growth rescue, OD600, 48 h; response scale: 0% DMSO, 100% iron-clioquinol control; AID 1347071; hit rate 0.063% among 410,000; further: nearly all actives have a fitted effect of over 55% in size
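Yeast A-beta toxicity model in growth medium with pinned compounds, 48 h at 30 C; growth read as absorbance at 600 nm. Normalized to FeCl3/clioquinol equimolar mix (positive) and DMSO (negative).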
A number is an active result; 0 = inactive; ? = inconclusive; - = no result given; ! = a repeat was not active; [ ] = another dose, or the depositor's remark. The call rests on the fitted dose curve; in most records, active means well fitted curve in the direction sought with a large enough effect; inconclusive means small, poorly fitted or top-dose-only effect, or another doubt; inactive means no such curve, though single readings can be large; an effect the other way counts as inactive or inconclusive.

SMILES | Mito fusion yeast | TDP43 rescue | aSyn yeast inh | FUS suppressor | Abeta rescue
O=C(COc1ccc2ccc(=O)oc2c1)N1CCN(c2ccccc2)CC1 | 0 | 20µM | 0 | 0 | 0
Cc1ccc(C(=O)NCC#N)cc1 | 0 | 0 | 0 | 0 | 0
CCOC(=O)c1cnc2c(ccc3ccccc32)c1Nc1ccccc1O | - | 0 | 0 | 0 | 0
COc1c2ccccc2nn1C(C)C | - | 0 | 0 | 0 | 0
OCc1ccc(-c2nn(Cc3ccccc3)c3ccccc23)o1 | 20.6µM! | 0 | 3.98µM | 0 | 0
Cc1cccc(C(=O)N2CCC(=O)N(C(COCc3ccc(Cl)cc3)Cc3ccccc3)CC2)c1 (configuration not stated) | ? | 35.5µM | ? | ? | 0
CC(C)C(=O)Nc1cc(C(F)(F)F)ccc1N1CCOCC1 | 0 | 0 | 0 | 0 | 0
COc1ccccc1Cn1c(/C=C/c2ccccc2)nc2ccccc21 | 0 | 20µM | 0 | - | 0
O=C(COc1ccccc1)Nc1nnc(-c2ccccc2)o1 | 0 | ? | 20µM | 0 | ?
O=S(=O)(NCc1c(Cl)cccc1Oc1ccccc1)c1ccc(F)cc1 | 0 | 18µM | 0 | 0 | 0
C[C@H](CO)N1C[C@H](C)[C@@H](CN(C)Cc2ccc(C(=O)O)cc2)Oc2c(NS(=O)(=O)c3ccc(F)cc3)cccc2C1=O | - | 0 | 0 | 0 | 0
CCOc1ccc(C(=O)CCC(=O)NCC(=O)Nc2ccc(F)c(F)c2F)cc1 | - | 0 | 28.2µM | 0 | 0
CN(C(=O)c1ccc2c(c1)N(Cc1ccccc1F)C(=O)c1ccccc1S2(=O)=O)C1CCCCC1 | - | 0 | - | 10µM | 0
O=C(Nc1ccc(F)cc1)c1ccccc1Oc1ccc(C(F)(F)F)cc1[N+](=O)[O-] | ? | 22.4µM | 14.1µM | - | 0
COc1cccc(-c2noc(-c3cccnc3)n2)c1 | 0 | 0 | 0 | 0 | 0
C[C@]12CC[C@H](O)CC1=CCC1C2CC[C@@]2(C)C1CC[C@@H]2NCc1ccccc1 (some centres not stated) | - | 1.1µM | 0 | 0 | 0
CC(=O)NC(c1ccccc1)c1nc(-c2ccc(C)c(C)c2)cs1 (configuration not stated) | - | 20µM | 0 | 0 | 0
O=C(O)c1ccc(N=C2c3ccccc3-c3ccccc32)cc1 | - | 0 | 0 | 0 | 0
Cc1ccc(/C=C2\SC(N3CCCC3)=NC2=O)cc1 | 0 | - | - | - | -
O=C(CSCC(=O)N1CCCc2ccccc21)Nc1nc(-c2ccccc2)cs1 | 18µM | 11µM | 0 | ? | 0
CN(Cc1ccccc1)Cc1cc(=O)oc2ccc3ccccc3c12 | - | ? | 0 | 0 | 0
COc1cccc(CNc2nc3cc(-c4cscc4C)sc3c(=O)n2C)c1 | - | 20µM | ? | ? | 0
CSc1ccc(Cn2c(C)c(C(=O)NCCC#N)sc2=O)cc1 | - | 0 | 0 | 0 | 0
COc1ccc(-n2c(SCC(=O)Nc3ccc(S(=O)(=O)Nc4nccs4)cc3)nnc2-c2cccs2)cc1 | - | - | - | 0 | -
CCOc1ccccc1NC(=O)CSc1nccn1-c1ccc(Cl)cc1 | - | ? | - | 0 | 0
SMILES | Mito fusion yeast | TDP43 rescue | aSyn yeast inh | FUS suppressor | Abeta rescue
Cc1ccc2cc(CN(c3ccccc3C)S(=O)(=O)c3ccccc3)c(=O)[nH]c2c1 | 0 | 0 | 0 | 0 | 0
COc1ccc(-c2c3c(=O)n(C)c(=O)n(C)c3c3c(-c4cccc(C)c4)nc4ccccc4n23)cc1 | - | 15.8µM | - | 0 | 0
Cc1cccc(C(=O)N2CCC(=O)N([C@H](COCc3ccc(Cl)cc3)Cc3ccccc3)CC2)c1 | - | 15.8µM | 0 | ? | 0
O=S(=O)(/N=C(/Nc1cccnc1Cl)c1ccccc1)c1ccccc1 | - | 0 | 0[1.84 µM] | 0 | 0
CC(=O)c1ccc(N2CCN(C(=O)c3ccc4[nH]c(C)c(C)c4c3)CC2)cc1 | - | ? | 0 | 0 | 0
CC1(C(=O)NS(=O)(=O)c2cccc(F)c2)CCN1C(=O)c1ccccc1CCc1ccccc1 (configuration not stated) | - | ? | 0 | 0 | 0
COc1cc(CNc2ncnc3c2ncn3[C@H]2CN(Cc3cccc(C(F)(F)F)c3)C[C@@H](CO)O2)cc(OC)c1OC | - | 0 | 0 | ? | 0
O=C(/C=C/c1ccco1)NC(=S)NNC(=O)c1ccco1 | 0 | ? | 11µM | 0 | ?
CC(C(=O)Nc1cccc(C#N)c1)n1nc(-c2ccccc2)c2c(c1=O)CCCC2 (configuration not stated) | - | 0 | - | ? | 0
O=C(Nc1nc2ccsc2c(=O)s1)c1ccco1 | 0 | 0 | 0 | 0 | 0
O=C1CC(c2ccc3c(c2)OCCO3)Oc2ccccc21 (configuration not stated) | 0 | 14µM | 0 | 0 | 0
CCc1nc2ccc(C(=O)Nc3cc(-c4ccccc4)ccc3OC)cn2c1N(CC)CCN(C)C | - | 0 | 0 | 0 | 0
CN(/N=C/c1cc(Br)cc(Br)c1O)c1cccc(C(F)(F)F)n1 | 0 | ? | 8.91µM | 0 | 0
COc1ccccc1CNC(=O)c1ccc(C)c(-n2cnc3cccnc32)c1 | - | 0 | - | 0 | 0
COc1ccc(Cl)cc1NC(=O)COC(=O)C1CCCCC1 | 0 | 12.6µM | 0[1.84 µM] | 0 | ?
N#Cc1cc2cc(Cl)ccc2[nH]c1=O | - | 0 | 0 | 0 | 0
CCOC(=O)C1CCN(C(=O)c2cc3ccc(OC)cc3[nH]2)CC1 | 0 | 0 | 0 | 0 | 0
Cc1c(CCNC(=O)c2ccc(Br)o2)sc2nc(-c3ccc(F)cc3)nn12 | - | 0 | - | 0 | 0
CCOc1ccc(NC2SC(=O)N(Cc3ccccc3)C2=O)cc1 (configuration not stated) | - | 13µM | - | 0 | ?
COc1ccc(OC)c(Nc2nc(-c3cccs3)cs2)c1 | 0 | 15.8µM | 0 | 0 | 0
CN(N=Cc1ccccc1O)c1ccc2ccccc2n1 | - | 0 | 0 | 0 | 0
Cc1cccc(Nc2nc(N)c([N+](=O)[O-])c(N3CC(C)CC(C)C3)n2)c1 (configuration not stated) | 0 | 0 | 0 | 0 | 0
O=C(c1cc(-c2ccccc2Cl)nc2ccccc12)N1CCN(c2ccccc2O)CC1 | ? | 20µM | 0 | 0 | 0
O=C(Nc1nc2ccsc2c(=O)s1)C1CCC1 | 0 | 10µM | 0 | 0 | 0
Cn1c(N)c(C(C[N+](=O)[O-])c2ccccc2Cl)c(=O)n(C)c1=O (configuration not stated) | - | 14.1µM | 0 | 0 | 0
SMILES | Mito fusion yeast | TDP43 rescue | aSyn yeast inh | FUS suppressor | Abeta rescue
Cc1ccc(S(=O)(=O)N2CCN(C(=O)COC(=O)c3ccccc3OC(F)F)CC2)c(C)c1 | - | 0 | 0 | 0 | 0
COc1ccc(/C=C2\COc3ccccc3C2=O)cc1OC | 0 | 2.82µM | 0 | 0 | 0
c1ccc(OCCNc2ccn3nc(-c4ccco4)cc3n2)cc1 | - | 15.8µM | 0 | 0 | 0
COc1ccccc1C(=O)O/N=C(\N)c1ccc(Cl)cc1 | 0 | 14µM | 0 | 0 | 0
C#CCn1c(S(=O)(=O)Cc2ccc(OC)cc2)nc(-c2ccccc2)c1-c1ccccc1 | 0 | 0 | 0 | 25µM | 0
CC1CCCC(C)N1C(=O)CSc1nc2ccccc2s1 (configuration not stated) | 0 | 7.9µM | - | 0 | 0
Cn1c(C(=O)Nc2ccccc2)cc2sccc21 | 0 | 13µM | 0 | 0 | 0
CC1=Nc2cc(C(=O)NC(C)C)ccc2Sc2ccc(C)cc21 | - | 0 | - | 0 | 0
CCc1nn2c(=O)cc(COC(=O)C3CCCCC3)nc2s1 | - | 0 | - | 0 | 0

Assay outcomes (PubChem)
